An excerpt weighted towards active compounds, which were near 4% of everything screened.
Peg3 prom inh = reduces Peg3 promoter-driven luciferase expression in HeLa; HeLa PEG-Prom luciferase reporter, luminescence, overnight; inhibition, % at 20 µM; actives 1.7% (n = 360,000); AID 588405;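 active = inhibition of at least 50% at 20 µM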
CF NFkB inh = cystic fibrosis NF-kB activation inhibition; KKLEB NF-kB-GFP reporter, PAF-induced, GFP fluorescence overnight; actives 0.86% (n = 360,000); AID 588850; inhibition, % at 5 µM;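 active = at least 50% inhibition at 5 µM, scaled per plate between neutral and stimulator controls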;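 note: PAF is a Pseudomonas aeruginosa culture filtrate used as stimulus; plate controls were PAF-stimulated DMSO wells for no effect and unstimulated DMSO wells for full effect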
KKLEB cytotox = counter-screen for CF NF-kB inhibitors: cytotoxicity | KKLEB CF airway cells viability, ATPlite luminescence, overnight; stronger effect = lower value; cells stimulated with P. aeruginosa culture filtrate | activity change (cytotoxicity), % at 5 µM | actives 0.36% (n = 360,000) | AID 602141;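 active = corrected activity change at or below -50% at 5 µM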
TWEAK Fn14 block = TWEAK-Fn14 signaling inhibition; TWEAK-stimulated Fn14 reporter cells, luciferase luminescence, 8 h; inhibition, % at 10 µM; actives 2% (n = 360,000); AID 1159606; in the data active = inhibition above about 50%
HIF-2a block = blocks HIF-2a reporter activity; inhibition, % at 18.8 µM; 786-0 RCC cells HIF-2a reporter, luciferase luminescence, overnight; actives 0.72% (n = 360,000);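 active = inhibition of the luminescence signal of 40% or more relative to plate controls, in a single-dose primary screen at 18.75 µM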
TROY signal inh = blocks TROY-dependent signaling in reporter cells. Q293 LMP1-TROYcd NF-kB luciferase reporter, 4 h. inhibition, % at 10 µM. actives 0.98% (n = 360,000). AID 1347056;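 active = compounds whose plate-normalised and pattern-corrected inhibition of the luciferase reporter signal at the single screening dose is 50% or more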
* marks the source's active call; other numbers are inactive results; · = not tested or not shown.

SMILES	Peg3 prom inh	CF NFkB inh	KKLEB cytotox	TWEAK Fn14 block	HIF-2a block	TROY signal inh
CC1=Nc2ccccc2/C1=C/c1sc(=N)n(-c2nccs2)c1O	17.5	-3.6	7.3	101.0*	15.9	73.5*
CCCC(O)(c1ccc(Br)cc1)C(CN1CCOCC1)c1ccc(Cl)cc1 (centres undefined)	57.7*	17.9	-10.8	-3.5	7.1	32.9
O=C(COc1ccccc1Cl)Nc1ccc2c(c1)OCO2	-374.9	-13.2	3.9	-20.4	-254.6	-58.7
CN[C@@H]1CC[C@H](c2ccc(Cl)c(Cl)c2)c2ccccc21	91.2*	13.0	·	-0.4	-8.1	·
COc1cccc(CNc2nc3cc(-c4cccc(Cl)c4)sc3c(=O)n2C)c1OC	-8.8	-2.4	-16.8	50.3*	-90.7	10.2
CCOC(=O)N1CCN(C(=O)c2cc(-c3ccc(OCC)cc3)nc3ccccc23)CC1	-63.5	10.4	-75.0*	-8.5	-278.7	-30.1
CCC(=O)Nc1cccc(SC)c1	0.9	-2.6	-9.1	98.7*	-5.0	-16.8
COc1cccc2c1OCC(C(=O)O)C2 (centres undefined)	-18.1	-3.1	-9.0	0.6	10.2	3.6
Cn1nc(C(=O)Nc2ccc(Cl)c(S(=O)(=O)N3CCOCC3)c2)c2ccccc2c1=O	53.0*	19.6	-12.0	12.8	3.6	-2.7
Cc1cc(C(=O)N/N=C/c2ccc(OCc3ccccc3)cc2)c(C)o1	-42.8	-18.3	6.4	0.9	-54.9	-22.9
C[C@]12C=CC(=O)C=C1CCC1C3CC[C@](O)(C(=O)CO)[C@@]3(C)CC3OC312 (some centres undefined)	0.2	13.1	5.8	-10.9	23.7	17.4
N=c1c2c(n(Cc3ccc(Cl)cc3)c3c1CCC3)CCC2	25.6	30.0	-14.4	41.9	6.2	24.0
C=CCOc1ccc(/C=C2/C(=O)ON=C2C)cc1OC	46.8	4.2	0.6	-3.8	27.2	-17.9
CN(C)CCCn1c(=O)n(CCc2ccccc2)c(=O)c2c3c(sc21)CCCCC3	101.1*	21.6	-11.1	-34.2	-47.6	-62.6
CN(C)S(=O)(=O)c1ccc(Cl)c(NC(=O)CSc2nc3c(cc2C#N)C(=O)CC(C)(C)C3)c1	-14.7	27.7	-3.5	13.1	17.2	19.5
CC1(C(=O)Nc2ccc3c(c2)OCCO3)CCN1C(=O)C1(c2ccc(Cl)cc2)CC1 (centres undefined)	26.0	-3.1	-4.7	59.0*	21.2	25.9
CC12CCC(=O)C=C1CCC1C2CCC2(C)C(c3csc(N)n3)CCC12 (centres undefined)	18.7	38.5	-18.2	57.3*	-27.2	50.8*
COc1ccc(S(=O)(=O)N(C)C[C@H]2Oc3ccc(NC(=O)Nc4ccccc4)cc3C(=O)N([C@H](C)CO)C[C@@H]2C)cc1	-9.2	-1.1	-2.7	-2.1	2.4	-19.0
Cc1cc(-n2c(C)cc(C(=O)CCl)c2C)no1	75.4*	49.6	-11.6	15.5	14.4	8.6
COC(=O)C1C/C(=N\NS(=O)(=O)c2ccc(C)cc2)c2ccccc2C1 (centres undefined)	17.9	-12.4	7.2	0.6	5.2	1.1
O=C(Nc1ccc2c(c1)OCCO2)c1coc2ccccc2c1=O	3.3	24.8	3.8	86.9*	16.6	85.4*
Nc1ccc(C(=O)N/N=C\c2ccc(OC(=O)c3ccccc3Cl)cc2)cc1	-1.1	-23.0	-1.2	-10.0	-21.8	11.8
Cc1cc(CNC(=O)COc2cc(F)ccc2[N+](=O)[O-])c2ccccc2n1	23.0	9.6	-0.2	76.7*	27.8	7.0
CCn1c(=NC(=O)c2ccc(S(=O)(=O)N3CCOCC3)cc2)sc2cccc(OC)c21	9.1	36.8	-19.2	59.7*	10.4	37.8
C=C(C)C1CC=C(C)/C(=N/NC(=O)CNc2ccc(OCC)cc2)C1 (centres undefined)	12.8	-2.4	-9.3	8.0	-1.8	-4.9
SMILES	Peg3 prom inh	CF NFkB inh	KKLEB cytotox	TWEAK Fn14 block	HIF-2a block	TROY signal inh
Clc1ccc2nc(-c3ccccc3)cn2c1	-113.4	-17.8	-12.4	60.9*	-46.6	9.1
CCCCC1CCC(c2nc(-c3ccccn3)no2)CC1 (centres undefined)	-121.8	0.0	-5.8	55.5*	-63.6	25.4
COc1ccc(N2CCN(C(=O)c3ccc(CNS(=O)(=O)c4ccc(C)cc4)cc3)CC2)cc1	-3.6	8.8	-12.4	27.6	-15.0	6.9
COc1ccc(-c2cc(C(=O)O)c3ccccc3n2)c(OC)c1	8.3	-7.4	7.3	7.8	19.8	13.0
Cc1ccc(/C=C/C(=O)c2c(C)nc3ccccn23)cc1	-235.5	18.5	-8.8	51.5*	-134.9	-35.5
O=C(NCCc1ccccc1)c1ccc2c(=O)[nH]c3c(C(=O)NCC4CCCO4)sc(=S)n3c2c1 (centres undefined)	-17.9	25.4	8.1	-3.4	-45.4	3.5
Cn1nnnc1SCc1cn2cccnc2n1	8.1	-9.5	4.4	87.0*	15.3	·
CN1CCN(Cc2coc3c(Cl)cc(Cl)cc3c2=O)CC1	16.9	2.4	-11.0	-10.3	17.4	-15.7
CCc1nc2ccc(C(=O)NCCC(C)C)cn2c1N(CC)CCN(C)C	-6.6	-9.2	11.0	-5.8	7.8	-12.5
O=C(O)COc1ccc(C=C2SC(=S)N(c3ccccc3)C2=O)cc1	-33.4	-3.9	2.2	41.1	42.8*	-12.1
CC(C)CC(=O)/C=C/n1c(=S)oc2ccccc21	107.0*	91.8*	-76.9*	98.6*	90.7*	14.7
O=S(=O)(Nc1cccc(CCc2ccccn2)c1)c1ccc(Cl)cc1	22.7	20.1	-2.5	16.1	14.8	9.4
COCCn1c(C)cc(C(=O)CSc2nc(C)c(C)c(C)n2)c1C	-1.6	-19.0	14.6	7.8	-2.8	15.4
O=C1c2cccc3c([N+](=O)[O-])ccc(c23)C(=O)N1O	20.5	-20.9	13.3	-18.7	-1.2	11.5
Cc1nnc(Sc2cc(NCCCO)c([N+](=O)[O-])c3nonc23)s1	56.1*	-7.2	6.2	-5.0	32.2	9.6
COc1ccc(CCNCc2ccc(OCc3ccccc3)cc2)cc1	28.7	-12.3	4.6	-27.2	-19.9	-34.1
Cc1ccc(NC(=S)NNc2ncc(C(F)(F)F)cc2Cl)c(C)c1	23.4	17.1	-0.9	8.9	27.2	21.1
CCOc1ccccc1NC(=O)C1CCCN1C(=O)OCc1ccccc1 (centres undefined)	29.6	-5.5	-4.7	-9.4	10.9	5.9
COc1ccc(C2CC(c3ccccc3)=NN2C(=O)COC(=O)c2cnc(Cl)c(Cl)c2)cc1 (centres undefined)	99.4*	13.1	-7.2	-71.4	1.9	-45.0
O=C(CN1C(=O)c2ccccc2C1=O)NNC1=NS(=O)(=O)c2ccccc21	-3.0	-1.0	8.8	-9.7	12.6	-11.1
CCCCOC(=O)c1ccc(NC(=O)c2c(OC)cccc2OC)cc1	-3.4	17.4	-18.7	-21.9	7.1	82.8*

Screening results from PubChem.
